TRPML1 inh – inhibitors of human TRPML1 channel; TRPML1-inducible cells, Ca2+ dye fluorescence, FDSS; stronger effect = lower value; inhibition of EC80 agonist-evoked calcium signal; activity change, negative = inhibition, % (no concentration beside the values); 390,000 compounds, 0.02% hits; in the data active = activity change below about -50%; inconclusive = between about -30% and that limit;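 note: stimulus is agonist 54-4 at its EC80 concentration; % is set by controls: 0 for no effect and ±100 for the full control effect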
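Tet-induced TRPML1-DL cells loaded with Ca8 no-wash calcium dye were read kinetically on FDSS. Compound addition was followed by EC80 agonist 54-4 (4 uM final); inhibition was read over 110 s.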
TRPML1 ag – agonists of human TRPML1 channel. TRPML1-expressing cells, Ca2+ dye fluorescence, FDSS. activation, % (concentration not given with the values). AID 624414. Q9GZU1. 410,000 compounds, 0.12% hits; note: 0% is about no effect
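Tetracycline-induced TRPML1-DL cells are seeded and incubated overnight before loading with a no-wash Ca2+ dye and quencher. Agonist activity is taken from the 110 s fluorescence read following compound pin-transfer on an FDSS, before EC80 54-4 challenge.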
PKM2 act – PKM2 (human) enzyme activation; 260,000 compounds, 0.34% hits; AID 1631; P14618; Potency, µM (highest dose often 57.5 µM), without a hit: top-dose activation, hits mostly activators; purified PKM2, Kinase-Glo ATP luminescence, activation; response scale: 0% is enzyme alone, no compound; active = well fitted activation curve with a large enough effect; inconclusive = small, poorly fitted or top-dose-only effect; inactive = no such curve, though single readings can be large or run the other way; note: potency is the fitted concentration of half-maximal effect; % is set by controls: 0 for no effect and ±100 for the full control effect; nearly all actives have a fitted effect of over 55% in size
Target sequence (P14618 whole entry, looked up): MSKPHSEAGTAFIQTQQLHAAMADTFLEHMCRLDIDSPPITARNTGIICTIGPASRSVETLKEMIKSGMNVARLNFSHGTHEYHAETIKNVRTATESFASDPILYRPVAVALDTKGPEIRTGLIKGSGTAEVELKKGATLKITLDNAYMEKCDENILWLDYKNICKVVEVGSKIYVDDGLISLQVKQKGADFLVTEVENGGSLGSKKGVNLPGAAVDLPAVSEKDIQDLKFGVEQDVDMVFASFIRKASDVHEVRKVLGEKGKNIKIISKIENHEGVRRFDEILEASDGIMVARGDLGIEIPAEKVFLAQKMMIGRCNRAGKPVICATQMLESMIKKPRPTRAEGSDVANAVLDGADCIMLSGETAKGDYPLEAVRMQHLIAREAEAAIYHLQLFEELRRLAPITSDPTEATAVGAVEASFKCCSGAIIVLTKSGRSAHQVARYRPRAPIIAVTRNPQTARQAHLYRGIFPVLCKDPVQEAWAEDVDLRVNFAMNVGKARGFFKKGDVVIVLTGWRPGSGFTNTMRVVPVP
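hPK-M2, >95% pure; 0.1 mM ADP / 0.5 mM PEP final; imidazole pH7.2 buffer w/ 7 mM MgCl2, 50 mM KCl; 1 h RT; Kinase-Glo lum. Intermediate enzyme activity for dual inhibitor/activator qHTS.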
IL-2 act – activates IL-2 in a cell-based reporter assay | IL-2 activation reporter assay, cell-based qHTS; stimulated with anti-CD3/CD4/CD28 beads; in transgenic mouse T cells | activation, % (series mostly up to about 46 µM) | 360,000 compounds, 0.065% hits | AID 652025; note: 0% is about no effect
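Readout is EGFP and DsRed signal by fluorescent plate cytometry after 18 h at 37 degrees C. Transgenic mouse T cells (750/well) received compound for 60 min before bead stimulation (anti-CD3, anti-CD4, anti-CD28); memory T cells served as non-tolerant control.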
BRCA1 expr act – increases BRCA1 expression; MCF7-BRCA1-FFLuc reporter, luminescence, 48 h; response scale: scaled: vehicle 0%, 10 µM genistein 100%; 380,000 compounds, 1.1% hits; Potency, µM (top dose mostly 46.1 µM), for inactives: at the highest dose activation, hits mostly activators; AID 624202; active = well fitted activation curve with a large enough effect; inconclusive = small, poorly fitted or top-dose-only effect; inactive = no such curve, though single readings can be large or run the other way; note: potency is the fitted concentration of half-maximal effect; nearly all actives have a fitted effect of over 80% in size
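MCF7-BRCA1-FFLuc cells, 2000/well in phenol-red-free MEM, attached 2 h then treated 48 h at 37 C. Luciferase luminescence read 15 min after reagent; normalized to genistein maximum activation (10microM) and DMSO, concentration-response fitted.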
PTAP TSG101 blk – blocks PTAP/TSG101 interaction to inhibit HIV-1 budding; Q99816; Fluorescence polarization, FITC-PTAP peptide / Tsg101 binding; Potency, µM (doses to about 115 µM), inactives show at the highest dose activity change, negative = inhibition, actives largely listed as inhibitors; 340,000 tested, under 10 active; AID 493005; active = well fitted inhibition curve with a large enough effect in the main read-out, with a control signal flat, not every such curve was filed as active; inconclusive = small, poorly fitted or top-dose-only effect, or effect the other way, or a change in a side signal; inactive = no such curve, though single readings can be large or run the other way; note: potency is the fitted concentration of half-maximal effect; % of control where 0% means no effect
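Fluorescence anisotropy tracks displacement of a FITC-tagged PTAP peptide (50 nM) from the Tsg101 binding domain (10 uM), following a 20 min room-temperature incubation at pH 7.5.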
* = called active by the depositor; ? = inconclusive; . = not tested or not shown. The list is not random: actives were taken first. Their share in the collection is about 1.3%. Cut-off read from the data, not from the text of the source, unless noted: active = activation above about 50%; inconclusive = mostly about 30% to 49%; inactive = weaker than that.

SMILES	TRPML1 inh	TRPML1 ag	PKM2 act	IL-2 act	BRCA1 expr act	PTAP TSG101 blk
CCCn1c(=S)[nH]c2cc(C(=O)N3CCN(c4ccccc4)CC3)ccc2c1=O	5	0	.	0	8%	.
C[n+]1ccnc2cc(Cl)ccc21	.	5	.	.	-79%	.
COc1cccc(C(=O)NCCSc2ccc(C)cc2)c1	5	3	-7%	0	14%	2%
O=C1CCCN1CCCNc1nc(NCc2cccs2)nc2ccsc12	.	57*	.	-1	-64%	.
Cc1cccc(NC(=O)Cn2nnc(C(=O)Nc3ccccc3Br)c2N)c1C	34	0	.	.	.	.
CSc1ccc(S(=O)(=O)N2CCC(C(=O)NCc3ccco3)CC2)cc1	4	1	10µM*	1	-17%	-6%
CCc1ccc(OCCCn2c(CCNC(=O)C3CCCCC3)nc3ccccc32)cc1	.	0	.	.	10%	.
CCOC(=O)c1noc2ncn(CC(=O)Nc3cc(Cl)ccc3OC)c(=O)c12	-10	0	.	.	6%	.
COc1ccc(OC)c(NC(=O)c2nc(S(=O)(=O)Cc3ccccc3F)ncc2Cl)c1	.	-1	.	.	-35%	.
Cn1ncc(Cl)c1C(=O)N1CCC(Cc2ccccc2)CC1	-7	-1	22µM*	-6	1%	-7%
Cc1cc(C(=O)CSc2ccc(F)cc2)cc(C)c1O	-11	2	.	-1	?	0%
COc1ccccc1OCc1nc2ccccc2n1C	7	1	.	0	?	-5%
O=C(CCc1ccccc1)Nc1cccnc1Cl	10	1	-7%	0	75%	0%
Oc1c(Br)cc(/C=N/Nc2nncc3ccccc23)cc1Br	47	3	.	0	8.9µM*	?
COc1ccc(OC)c(S(=O)(=O)N/N=C\c2ccc3c(c2)OCO3)c1	-1	1	-1%	-2	13µM*	1%
CCn1c(O)c(C=Nc2ccccc2)sc1=S	-7	0	-1%	4	3.2µM*	-2%
CC(C)(C)C(=O)CSc1n[nH]c(-c2ccccc2)n1	.	0	.	.	7.9µM*	.
O=C(NCC(=O)N1CCN(c2ncccn2)CC1)c1ccccc1F	3	-1	.	0	7.9µM*	-1%
O=C(COc1ccccc1)NCCc1csc(-c2cccc(F)c2)n1	-27	1	.	.	.	.
Cc1cc(N)ccc1-n1nc2ccccc2n1	-14	1	.	1	2%	-1%
COc1cc2c(NC3CCN(C)CC3)nc(N3CCCN(C)CC3)nc2cc1OCCN(C)C	.	0	.	.	-7%	.
O=C(NCCC(=O)N1CCCCC1)c1ccc(Br)cc1	7	0	2%	-2	10µM*	-2%
Cc1ccsc1C(=O)OCC(=O)N1CCc2ccccc2C1	-8	2	.	-6	7.9µM*	-3%
CCN(CC)c1ccc2cc(C(=O)c3cccs3)c(=O)oc2c1	.	84*	.	11	52%	.
CCOc1ccc(C(CC(=O)O)N2Cc3ccccc3C2=O)cc1OC (stereo not given)	19	-1	.	.	6%	.
COc1ccc(CN2CC[C@H]3C=CC[C@@H](C(=O)Nc4nccs4)[C@H]3C2=O)cc1OC	.	-1	.	.	.	.
CCCCc1ccc(Nc2ncnc3nc[nH]c23)cc1	-14	0	-1%	-2	4.5µM*	3%
COc1ccc(C(=O)OCCc2ccc(O)cc2)cc1	10	0	-2%	0	5µM*	-2%
O=C1CC2C(CC(OC(=O)c3ccc(-c4ccccc4)cc3)C2CO)O1 (stereo not given)	-4	-1	2%	0	?	-3%
